These results are taken from PubChem BioAssay AID2233 (The Scripps Research Institute Molecular Screening Center, 2010).

A word on the inhibition: it is the change of the read-out against control, counted positive when it falls.

This is one part of the list. Unmarked numbers belong to inactive results. Activity calls are given as the source filed them.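 How the source made its calls: active means mean inhibition across replicates above the hit cutoff set in the primary screen (cut at about 15% in these data); inactive means the rest.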

Chain of Acyl-protein thioesterase 1 (Homo sapiens) (O75608 whole entry, looked up): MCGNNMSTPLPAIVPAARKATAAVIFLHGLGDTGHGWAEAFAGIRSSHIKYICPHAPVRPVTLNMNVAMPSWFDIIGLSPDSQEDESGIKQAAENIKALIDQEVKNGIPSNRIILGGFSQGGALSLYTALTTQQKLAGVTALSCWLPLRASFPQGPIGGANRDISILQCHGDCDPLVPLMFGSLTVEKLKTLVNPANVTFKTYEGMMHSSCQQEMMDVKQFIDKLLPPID

The experiment concerns the target Acyl-protein thioesterase 1 (Homo sapiens) (UniProt O75608). Nature of the experiment: LYPLA1 inhibitors, retest, confirmation, counter-screen for PME1 inhibitor project, biochemical, fluorescence polarization, FP-Rh probe ABPP (AID 2233).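 Further: loss of FP-Rh probe labeling of LYPLA1 seen as lower polarization; 0% = LYPLA1 with DMSO and 100% = wells lacking LYPLA1 enzyme.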 As to conditions: recombinant LYPLA1, FP-Rh probe fluorescence polarization; at 5.9 µM; active compounds read high. A general note: A counterscreen serves to expose hits that act by an unwanted route or on another target.
On to `Cc1ccc(S(=O)(=O)N2CCC(C(=O)N[C@@H](C)C(=O)NCc3ccco3)CC2)cc1`, for which the inhibition is 2.78%.

On to `O=C(c1ccc(-c2ccccc2)cc1)C1CCCN(C(=O)c2cncs2)C1` (stereo not drawn), for which the inhibition is 30.7% (active).

In the case of `O=C(CN1CCN(c2cccc(Cl)c2)CC1)Nc1ccc(S(=O)(=O)N2CCOCC2)cc1`, the inhibition is 23.3% (active).

Take `CCN1CCN(CCNC(=O)c2ccc3c(c2)NC(=O)/C(=C\c2ccc(OC)c(OC)c2)S3)CC1`: the inhibition is 19.4% (active).

With `Cc1cccc(N2CCN(C(=O)CN(C)S(=O)(=O)c3ccc4c(c3)CCC(=O)N4)CC2)c1C`, the inhibition is 26.9% (active).

Regarding `O=c1[nH]n(-c2ccc([N+](=O)[O-])cc2)c(=O)c2ccccc12`, the inhibition was 17.7% (active).

As for `CCN1C(=O)/C(=C2/Sc3ccccc3N2CCCS(=O)(=O)O)SC1=S`, the inhibition was 9.65%.

Consider `COc1ccc(N2CC(C(=O)NCCN3C(=O)S/C(=C\c4cccnc4)C3=O)CC2=O)c(OC)c1` (stereo not drawn), for which the inhibition is 1.04%.

On to `COc1ccc(-c2nc(CS(=O)CC(=O)NCc3ccccn3)c(C)o2)cc1` (stereo not drawn), for which the inhibition was 16.5% (active).

With `COc1cccc(NC(=O)N2CCCC2C(=O)NC2CCCCC2)c1` (stereo not drawn), the inhibition was 2.88%.

Turning to `CCOc1ccc(C(=O)NC(=S)Nc2ccc(N3CCOCC3)c(Cl)c2)cc1[N+](=O)[O-]`, the inhibition was 24.6% (active).

Take `CCCCn1c(N)c(N(CCC(C)C)C(=O)CC2OC(=O)c3ccccc32)c(=O)[nH]c1=O` (stereo not drawn): the inhibition was 0.51%.

On to `COCCOC(=O)c1sc(=S)n(CCOC)c1N`, for which the inhibition was 13.4%.

Take `COc1ccccc1C(=O)NC(CCSC)C(=O)N1CCN(C/C=C/c2ccccc2)CC1` (stereo not drawn): the inhibition is 19.9% (active).

`O=c1[nH]n(-c2cccc(Cl)c2)c2ncccc12`: the inhibition was 2.75%.

`C=CCNC(=O)c1sc(SC)cc1-c1ccc(Cl)cc1`: the inhibition is 23.5% (active).

In the case of `CCC(=C/c1sc2ccc3ccccc3c2[n+]1C)/C=C1\Sc2ccc3ccccc3c2N1C`, the inhibition was 78.8% (active).

On to `O=C(CCn1c(SCC(=O)c2ccccc2)nc2ccccc2c1=O)NCc1ccc(F)cc1`, for which the inhibition was -4.57%.

Turning to `CSc1c(SCc2ccccc2)cnn(Cc2ccccc2)c1=O`, the inhibition is 2.84%.

As to `O=C(COc1ccc(Cl)cc1)N1CCN(c2cccc(C(F)(F)F)c2)CC1`, the inhibition was 31.6% (active).

Regarding `CCOc1ccccc1N1CCN(C(=O)c2ccc3[nH]c(C)c(C)c3c2)CC1`, the inhibition was 29.3% (active).

Take `Cc1ccc(N2CCN(C3=NC(=O)/C(=C\c4cccs4)S3)CC2)cc1`: the inhibition is 37% (active).

In the case of `CN(CCOc1ccccc1)C(=O)c1cc(COc2c(F)cccc2F)on1`, the inhibition was 12.1%.
